Assay in all cases: PBM; 200 nM protein, PBS
Common to all, as to conditions: dsDNA, one strand shown

The target of experiment [1] is HESX1 (Homo sapiens, UniProt Q9UBX0 95-180, R165K).
Experiment [2] addresses HOXB4 (Homo sapiens, UniProt P17483 148-234).
Experiment [3] concerns the target SHOX (Homo sapiens, UniProt O15266 103-189).
Experiment [4] has as its target HESX1 (Homo sapiens, UniProt Q9UBX0 95-180).
A further experiment concerns the target HOXA4 (Homo sapiens, UniProt Q00056 201-287, R217L).
In experiment [5] the target is HOXB4 (Homo sapiens, UniProt P17483 148-234, V174I).
Chain of HOXB4 (Homo sapiens, UniProt P17483 148-234, V174I) (P17483 148-234 V174I): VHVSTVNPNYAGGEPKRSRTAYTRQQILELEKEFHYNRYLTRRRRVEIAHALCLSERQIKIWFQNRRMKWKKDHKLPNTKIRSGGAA
Experiment [6] has as its target ALX1 (Homo sapiens, UniProt Q15699 118-204, L144V).
For experiment [7], the target named is ALX3 (Homo sapiens, UniProt O95076 139-225, N203Q).
Chain of ALX3 (Homo sapiens, UniProt O95076 139-225, N203Q) (O95076 139-225 N203Q): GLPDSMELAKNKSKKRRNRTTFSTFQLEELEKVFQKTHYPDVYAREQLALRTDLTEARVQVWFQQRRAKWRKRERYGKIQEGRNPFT
Experiment [8] deals with SHOX (Homo sapiens, UniProt O15266 103-189, R173C).
Chain of SHOX (Homo sapiens, UniProt O15266 103-189, R173C) (O15266 103-189 R173C): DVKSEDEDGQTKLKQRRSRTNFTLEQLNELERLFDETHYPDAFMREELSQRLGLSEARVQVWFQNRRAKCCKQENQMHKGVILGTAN
The target in experiment [9] is ALX1 (Homo sapiens, UniProt Q15699 118-204, L144R).
Chain of ALX1 (Homo sapiens, UniProt Q15699 118-204, L144R) (Q15699 118-204 L144R): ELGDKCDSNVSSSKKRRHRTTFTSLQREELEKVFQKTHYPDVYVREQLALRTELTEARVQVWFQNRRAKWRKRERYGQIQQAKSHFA
Experiment [10] deals with ALX3 (Homo sapiens, UniProt O95076 139-225).
Chain of ALX3 (Homo sapiens, UniProt O95076 139-225) (O95076 139-225): as the sequence (O95076 139-225 N203Q) above, with Q65N counted along it
The target in experiment [11] is PROP1 (Homo sapiens, UniProt O75360 56-141).
Chain of PROP1 (Homo sapiens, UniProt O75360 56-141) (O75360 56-141): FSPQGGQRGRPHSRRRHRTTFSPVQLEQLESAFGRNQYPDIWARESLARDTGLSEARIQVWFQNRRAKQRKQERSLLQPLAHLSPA
Experiment [12] addresses HESX1 (Homo sapiens, UniProt Q9UBX0 95-180, R109Q).
The target in experiment [13] is PROP1 (Homo sapiens, UniProt O75360 56-141, R99H).
Chain of PROP1 (Homo sapiens, UniProt O75360 56-141, R99H) (O75360 56-141 R99H): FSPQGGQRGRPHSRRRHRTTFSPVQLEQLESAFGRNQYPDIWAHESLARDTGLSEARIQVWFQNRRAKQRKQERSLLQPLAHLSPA
In experiment [14] the target is ALX3 (Homo sapiens, UniProt O95076 139-225, L168Q).
Chain of ALX3 (Homo sapiens, UniProt O95076 139-225, L168Q) (O95076 139-225 L168Q): as the sequence (O95076 139-225 N203Q) above, with L30Q, Q65N counted along it
For experiment [15], the target named is HESX1 (Homo sapiens, UniProt Q9UBX0 95-180, P111T).
Chain of HESX1 (Homo sapiens, UniProt Q9UBX0 95-180, P111T) (Q9UBX0 95-180 P111T): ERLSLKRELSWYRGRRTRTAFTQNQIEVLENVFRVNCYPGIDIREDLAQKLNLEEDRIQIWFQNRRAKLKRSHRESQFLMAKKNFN
Experiment [16] addresses ALX3 (Homo sapiens, UniProt O95076 139-225, L168V).
Experiment [17] concerns the target PROP1 (Homo sapiens, UniProt O75360 56-141, F88S).
Experiment [18] deals with HESX1 (Homo sapiens, UniProt Q9UBX0 95-180, F115L).
Chain of HESX1 (Homo sapiens, UniProt Q9UBX0 95-180, F115L) (Q9UBX0 95-180 F115L): as the sequence (Q9UBX0 95-180 P111T) above, with T17P, F21L counted along it
Experiment [19] concerns the target ALX3 (Homo sapiens, UniProt O95076 139-225, N203S).

In PMC11006913 one finds binding signal data, which are given here for four sequences.

Chain of HOXB4 (Homo sapiens, UniProt P17483 148-234) (P17483 148-234): as the sequence (P17483 148-234 V174I) above, with I27V counted along it
Chain of HESX1 (Homo sapiens, UniProt Q9UBX0 95-180, R165K) (Q9UBX0 95-180 R165K): as the sequence (Q9UBX0 95-180 P111T) above, with T17P, R71K counted along it
Chain of SHOX (Homo sapiens, UniProt O15266 103-189) (O15266 103-189): as the sequence (O15266 103-189 R173C) above, with C71R counted along it
Chain of HOXA4 (Q00056 201-287 R217L): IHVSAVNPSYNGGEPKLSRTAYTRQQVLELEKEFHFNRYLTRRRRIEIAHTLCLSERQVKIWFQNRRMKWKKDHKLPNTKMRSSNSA
Chain of HESX1 (Homo sapiens, UniProt Q9UBX0 95-180, R109Q) (Q9UBX0 95-180 R109Q): as the sequence (Q9UBX0 95-180 P111T) above, with R15Q, T17P counted along it
Chain of ALX1 (Homo sapiens, UniProt Q15699 118-204, L144V) (Q15699 118-204 L144V): as the sequence (Q15699 118-204 L144R) above, with R27V counted along it
Chain of ALX3 (Homo sapiens, UniProt O95076 139-225, L168V) (O95076 139-225 L168V): as the sequence (O95076 139-225 N203Q) above, with L30V, Q65N counted along it
Chain of ALX3 (Homo sapiens, UniProt O95076 139-225, N203S) (O95076 139-225 N203S): as the sequence (O95076 139-225 N203Q) above, with Q65S counted along it
Chain of PROP1 (Homo sapiens, UniProt O75360 56-141, F88S) (O75360 56-141 F88S): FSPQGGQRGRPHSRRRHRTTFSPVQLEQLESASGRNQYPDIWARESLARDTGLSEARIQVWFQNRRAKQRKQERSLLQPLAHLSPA
Chain of HESX1 (Homo sapiens, UniProt Q9UBX0 95-180) (Q9UBX0 95-180): as the sequence (Q9UBX0 95-180 P111T) above, with T17P counted along it

Regarding TAATTAAA, the binding signal with HESX1 [1] is 13.1 upbm affinity estimate (log intensity, higher = more binding, comparable within an allelic series); in the experiment with HOXB4 [2], 13.3 upbm affinity estimate (log intensity, higher = more binding, comparable within an allelic series); with SHOX [3] it was 12.8 upbm affinity estimate (log intensity, higher = more binding, comparable within an allelic series); in the experiment with HESX1 [4] it was 13.1 upbm affinity estimate (log intensity, higher = more binding, comparable within an allelic series); with HOXA4, 12.8 upbm affinity estimate (log intensity, higher = more binding, comparable within an allelic series); with HOXB4 [5], 14.1 upbm affinity estimate (log intensity, higher = more binding, comparable within an allelic series). The binding signal in the experiment with ALX1 [6] is 11.9 upbm affinity estimate (log intensity, higher = more binding, comparable within an allelic series); with ALX3 [7], 8.59 upbm affinity estimate (log intensity, higher = more binding, comparable within an allelic series); with SHOX [8], 10.6 upbm affinity estimate (log intensity, higher = more binding, comparable within an allelic series); with ALX1 [9] it was 11.6 upbm affinity estimate (log intensity, higher = more binding, comparable within an allelic series); with ALX3 [10], 12.8 upbm affinity estimate (log intensity, higher = more binding, comparable within an allelic series); with PROP1 [11], 11.9 upbm affinity estimate (log intensity, higher = more binding, comparable within an allelic series). Further, the binding signal with HESX1 [12] was 10 upbm affinity estimate (log intensity, higher = more binding, comparable within an allelic series); in the experiment with PROP1 [13], 11.9 upbm affinity estimate (log intensity, higher = more binding, comparable within an allelic series); with ALX3 [14] it was 11.3 upbm affinity estimate (log intensity, higher = more binding, comparable within an allelic series); with HESX1 [15] it was 12.1 upbm affinity estimate (log intensity, higher = more binding, comparable within an allelic series); in the experiment with ALX3 [16] it was 11.1 upbm affinity estimate (log intensity, higher = more binding, comparable within an allelic series); with PROP1 [17] it was 8.07 upbm affinity estimate (log intensity, higher = more binding, comparable within an allelic series). The binding signal is 8.41 upbm affinity estimate (log intensity, higher = more binding, comparable within an allelic series) with HESX1 [18] and 8.72 upbm affinity estimate (log intensity, higher = more binding, comparable within an allelic series) in the experiment with ALX3 [19].

Take GTAATTAC: the binding signal with HESX1 [1] is 12.5 upbm affinity estimate (log intensity, higher = more binding, comparable within an allelic series); with HOXB4 [2], 13.7 upbm affinity estimate (log intensity, higher = more binding, comparable within an allelic series); in the experiment with SHOX [3], 12.4 upbm affinity estimate (log intensity, higher = more binding, comparable within an allelic series); with HESX1 [4], 12.6 upbm affinity estimate (log intensity, higher = more binding, comparable within an allelic series); with HOXA4 it was 13.2 upbm affinity estimate (log intensity, higher = more binding, comparable within an allelic series); with HOXB4 [5] it was 14.4 upbm affinity estimate (log intensity, higher = more binding, comparable within an allelic series). Also, the binding signal was 12.1 upbm affinity estimate (log intensity, higher = more binding, comparable within an allelic series) in the experiment with ALX1 [6]; 8.56 upbm affinity estimate (log intensity, higher = more binding, comparable within an allelic series) in the experiment with ALX3 [7]; 9.86 upbm affinity estimate (log intensity, higher = more binding, comparable within an allelic series) with SHOX [8]; 11.7 upbm affinity estimate (log intensity, higher = more binding, comparable within an allelic series) with ALX1 [9]; 12.7 upbm affinity estimate (log intensity, higher = more binding, comparable within an allelic series) with ALX3 [10]; 11.8 upbm affinity estimate (log intensity, higher = more binding, comparable within an allelic series) with PROP1 [11]. Besides, the binding signal was 9.11 upbm affinity estimate (log intensity, higher = more binding, comparable within an allelic series) in the experiment with HESX1 [12]; 11.6 upbm affinity estimate (log intensity, higher = more binding, comparable within an allelic series) in the experiment with PROP1 [13]; 10.7 upbm affinity estimate (log intensity, higher = more binding, comparable within an allelic series) in the experiment with ALX3 [14]; 11 upbm affinity estimate (log intensity, higher = more binding, comparable within an allelic series) in the experiment with HESX1 [15]; 10.2 upbm affinity estimate (log intensity, higher = more binding, comparable within an allelic series) with ALX3 [16]; 8.06 upbm affinity estimate (log intensity, higher = more binding, comparable within an allelic series) in the experiment with PROP1 [17]. The binding signal with HESX1 [18] is 7.87 upbm affinity estimate (log intensity, higher = more binding, comparable within an allelic series); with ALX3 [19] it was 8.69 upbm affinity estimate (log intensity, higher = more binding, comparable within an allelic series).

With TAATTACA, the binding signal in the experiment with HESX1 [1] is 12.5 upbm affinity estimate (log intensity, higher = more binding, comparable within an allelic series); in the experiment with HOXB4 [2] it was 13.6 upbm affinity estimate (log intensity, higher = more binding, comparable within an allelic series); with SHOX [3] it was 12.1 upbm affinity estimate (log intensity, higher = more binding, comparable within an allelic series); with HESX1 [4], 12.6 upbm affinity estimate (log intensity, higher = more binding, comparable within an allelic series); in the experiment with HOXA4 it was 12.9 upbm affinity estimate (log intensity, higher = more binding, comparable within an allelic series); with HOXB4 [5], 14.4 upbm affinity estimate (log intensity, higher = more binding, comparable within an allelic series). The binding signal is 11.9 upbm affinity estimate (log intensity, higher = more binding, comparable within an allelic series) in the experiment with ALX1 [6]; 8.51 upbm affinity estimate (log intensity, higher = more binding, comparable within an allelic series) in the experiment with ALX3 [7]; 9.87 upbm affinity estimate (log intensity, higher = more binding, comparable within an allelic series) in the experiment with SHOX [8]; 11.5 upbm affinity estimate (log intensity, higher = more binding, comparable within an allelic series) with ALX1 [9]; 12.7 upbm affinity estimate (log intensity, higher = more binding, comparable within an allelic series) with ALX3 [10]; 11.8 upbm affinity estimate (log intensity, higher = more binding, comparable within an allelic series) with PROP1 [11]. Further, the binding signal with HESX1 [12] was 9.27 upbm affinity estimate (log intensity, higher = more binding, comparable within an allelic series); with PROP1 [13] it was 11.5 upbm affinity estimate (log intensity, higher = more binding, comparable within an allelic series); with ALX3 [14] it was 10.8 upbm affinity estimate (log intensity, higher = more binding, comparable within an allelic series); with HESX1 [15], 11.1 upbm affinity estimate (log intensity, higher = more binding, comparable within an allelic series); with ALX3 [16], 10.3 upbm affinity estimate (log intensity, higher = more binding, comparable within an allelic series); in the experiment with PROP1 [17] it was 7.98 upbm affinity estimate (log intensity, higher = more binding, comparable within an allelic series). Further, the binding signal was 7.89 upbm affinity estimate (log intensity, higher = more binding, comparable within an allelic series) in the experiment with HESX1 [18] and 8.62 upbm affinity estimate (log intensity, higher = more binding, comparable within an allelic series) in the experiment with ALX3 [19].

For the sequence CTCAATTA, the binding signal with HESX1 [1] is 12.7 upbm affinity estimate (log intensity, higher = more binding, comparable within an allelic series); with HOXB4 [2] it was 13.1 upbm affinity estimate (log intensity, higher = more binding, comparable within an allelic series); in the experiment with SHOX [3], 12 upbm affinity estimate (log intensity, higher = more binding, comparable within an allelic series); with HESX1 [4], 12.7 upbm affinity estimate (log intensity, higher = more binding, comparable within an allelic series); in the experiment with HOXA4 it was 12 upbm affinity estimate (log intensity, higher = more binding, comparable within an allelic series); with HOXB4 [5], 13.8 upbm affinity estimate (log intensity, higher = more binding, comparable within an allelic series). Also, the binding signal is 11.8 upbm affinity estimate (log intensity, higher = more binding, comparable within an allelic series) with ALX1 [6]; 8.29 upbm affinity estimate (log intensity, higher = more binding, comparable within an allelic series) with ALX3 [7]; 9.56 upbm affinity estimate (log intensity, higher = more binding, comparable within an allelic series) with SHOX [8]; 11.5 upbm affinity estimate (log intensity, higher = more binding, comparable within an allelic series) with ALX1 [9]; 12.5 upbm affinity estimate (log intensity, higher = more binding, comparable within an allelic series) with ALX3 [10]; 11.5 upbm affinity estimate (log intensity, higher = more binding, comparable within an allelic series) in the experiment with PROP1 [11]. Moreover, the binding signal with HESX1 [12] was 9.12 upbm affinity estimate (log intensity, higher = more binding, comparable within an allelic series); in the experiment with PROP1 [13] it was 11.6 upbm affinity estimate (log intensity, higher = more binding, comparable within an allelic series); in the experiment with ALX3 [14], 10.5 upbm affinity estimate (log intensity, higher = more binding, comparable within an allelic series); with HESX1 [15] it was 11.2 upbm affinity estimate (log intensity, higher = more binding, comparable within an allelic series); with ALX3 [16] it was 9.95 upbm affinity estimate (log intensity, higher = more binding, comparable within an allelic series); with PROP1 [17], 7.64 upbm affinity estimate (log intensity, higher = more binding, comparable within an allelic series). For the same sequence, the binding signal was 7.72 upbm affinity estimate (log intensity, higher = more binding, comparable within an allelic series) with HESX1 [18] and 8.43 upbm affinity estimate (log intensity, higher = more binding, comparable within an allelic series) with ALX3 [19].
